# Bioassay records (PubChem BioAssay)
# Pf apPOL inh – Pf-apPOL DNA polymerase inhibition; Recombinant Pf-apPOL, molecular beacon fluorescence, 1.5 h; inhibition, % at 10 µM; hit rate 0.25% among 210,000; AID 1794808
# mHTT CaM bind – disrupts binding of mutant huntingtin to calmodulin | P42858 | AlphaScreen His-mHTT/GST-CaM binding, luminescence | inhibition, % at 15 µM | hit rate 3.6% among 190,000;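 note: 0% = both proteins with DMSO and 100% = one protein alone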
# Numbers without * were called inactive; . = no result given; ! = not active in a repeat. The list is not random: actives were taken first. Their share in the collection is about 3.5%. Cut-off read from the data, not from the text of the source: active = inhibition above about 50%; inactive = the rest.
SMILES,Pf apPOL inh,mHTT CaM bind
Cc1nc2c(C(=O)NCCc3ccccc3)cnn2c(C)c1Cc1cccc(Cl)c1,-8.5,78.0*
CC(C)c1ccc(S(=O)(=O)N=C2C=C(Br)C(=O)c3ccccc32)cc1,-2.9,40.0
O=C(Nc1cc(Cl)cc(Cl)c1)Nc1csc(Cc2c(Cl)cccc2Cl)n1,-0.3,.
Cc1ccc(NC2=C(N3CCCCC3)C(=O)c3ccccc3C2=O)cc1,5.4,68.3*
COc1ccc(-c2csc(Nc3ccc(Cl)cc3)n2)cc1F,5.4,95.3*
Nc1ccc2nc(-c3ccc(N)c(Cl)c3)[nH]c2c1,14.5,66.0*
Cc1cc(=O)n2[nH]c(C)c(-c3ccc(Cl)cc3)c2n1,-6.6,-3.1
CC1CCCN(S(=O)(=O)c2ccc(C(=O)Nc3nc(-c4ccccn4)cs3)cc2)C1 (centres undefined),-0.8,100.0*
Cc1ccc(NC(=O)CCS(=O)(=O)c2ccc(Br)cc2)c(Cl)c1,-5.6,-1.0
Cc1cc(C)c2c(c1)C1C=CCC1C(c1ccc(C(=O)O)cc1)N2 (centres undefined),-0.9,74.0*
O=C(Cn1ccc2c(=O)[nH]ccc21)Nc1ccc(Cl)cc1,46.4,14.8
Cc1ccc(NC(=O)CN(C)S(=O)(=O)c2ccc3[nH]c4c(c3c2)CCCC4)c(Cl)c1,-5.1,42.9
CCN1c2cc(C)ccc2-n2cccc2C12CCN(C(=O)Nc1ccccc1OC)CC2,-1.1,65.5*
O=C(Nc1ccccc1)C1CCN(c2ccc3ccccc3c2)C1=O (centres undefined),-2.8,2.8
CN1c2cc(F)ccc2C(=O)NC12CCN(C(=O)c1ccc3c(c1)OCO3)CC2,-3.3,-2.2
CCC(=O)NC(c1ccc(Cl)cc1)c1cc(Cl)c2cccnc2c1O (centres undefined),6.8,41.0
Cc1ccc(CNC(=O)N2CCC3(CC2)Nc2cc(F)ccc2-n2cccc23)cc1,-2.4,66.4*
CCCCC[C@@H](C)N1C[C@@H](COCc2ccccc2)Oc2cc(N3CCC[C@H]3C(N)=O)ccc2S1(=O)=O,-0.8,43.0
Cc1ccccc1NC(=O)c1cc(C(C)(C)C)n2nccc2n1,-1.2,-54.3
CC1(C)CCC(C)(C)c2cc3c(cc21)C(C)(C)CCC3(C)C,-7.9,.
CCC1C[N+]2(C)CCC34C(=C(C=O)C1CC32)Nc1ccccc14 (centres undefined),.,-2.9
Cc1noc(C)c1C1CCCN1C(=O)Nc1ccc(Cl)cc1 (centres undefined),-5.0,-8.1
O=C(Cn1ccc2ccccc21)N1CC(c2nc(-c3cccc(Cl)c3)no2)C1,-3.3,60.3*
Cc1cc(Br)ccc1N1C(=O)C2CC=CC(C)C2C1=O (centres undefined),-16.5,-10.0
Cc1cccc(C)c1NC(=O)CN1C(=O)c2ccc([N+](=O)[O-])cc2C1=O,-0.1,0.0
SMILES,Pf apPOL inh,mHTT CaM bind
Cc1ccc(-c2ncc(NC(=O)C(C)(C)C)cn2)cc1,-3.6,1.2
Clc1ncnc2c1ncn2C1CCCCO1 (centres undefined),.,74.5*
C=CCc1cc(OC)c(O)c(-c2cc(CC=C)cc(OC)c2O)c1,1.9,61.0*
COCCCN1COc2ccc3c(=O)c(-c4ccccc4)c(C(F)(F)F)oc3c2C1,-2.9,-6.9
O=C1C(=Cc2ccco2)COCC1=Cc1ccco1,7.7,.
CN(Cc1ccccc1)c1ncnc(N)c1[N+](=O)[O-],92.3*!,9.0
Cc1cccc(NC2=C(N(C)C)C(=O)c3ccccc3C2=O)c1,-10.1,18.6
CN(C)CCCN(C(=O)C1=COCCO1)c1nc2ccc(Br)cc2s1,-15.7,22.6
CCOc1ccc(-n2sc3c(c2=S)-c2ccc(OC)cc2NC3(C)C)cc1,.,93.7*
c1cnc(-c2n[nH]c(C3CCCN(CC4CCCCC4)C3)n2)cn1 (centres undefined),-7.6,54.1*
Cc1cc2c(c(C)c1Cl)C(c1ccc3c(c1)OCO3)CC(O)(c1ccccc1)O2 (centres undefined),0.7,85.7*
Cc1ccc(NC(=O)N2CCc3c(c(-c4nc(C)no4)nn3C)C2)c(C)c1,-2.9,-3.1
O=C(Nc1c(Cl)cc(Cl)c2cccnc12)c1ccco1,-3.6,4.0
O=C(NCCC1=CCCCC1)c1ncn[nH]1,-9.7,93.9*
NC1=NC(=Nc2ccccc2)c2ccccc21,-2.2,3.2
CSC1=NCCN1C(=O)c1ccc(OC(C)C)cc1,-7.0,-1.0
COc1ccccc1C(=O)NCc1cccnc1-c1ccccc1,-7.9,-5.4
NNc1nc(-c2ccccc2)cs1,-7.9,57.5*
COc1ccc(CNc2ccc(SC)cc2)cc1,6.2,42.9
Oc1c(Cl)cc(Cl)cc1C=Nc1ccc2oc(-c3ccncc3)nc2c1,-6.0,2.0
CC(=O)C1=C(C)Nc2sc(C(=O)c3cccc([N+](=O)[O-])c3)c(N)c2C1c1cccnc1 (centres undefined),0.2,56.6*
COc1ccc(-c2nnc(NC(=O)c3ccc(S(=O)(=O)N4CCOCC4)cc3)o2)cc1,-5.5,6.0
Cc1cc2ncn(CC(O)COc3c(C)cccc3C)c2cc1C (centres undefined),-6.0,46.4
O=C(Nc1ccccc1C(=O)N1CCCCC1)c1cccc(F)c1,-4.4,-4.7
COc1ncc(C(=O)NCc2ccc(F)c(Cl)c2)cn1,-1.1,-9.1
SMILES,Pf apPOL inh,mHTT CaM bind
CCOc1ccc(C2Oc3nc(SC)nnc3-c3ccccc3N2C(C)=O)cc1 (centres undefined),-17.7,2.0
CCOc1ccc(-c2c(C#N)c(N)nc(SCC(=O)c3ccc(O)c(O)c3)c2C#N)cc1,-8.0,69.0*
O=C1CCCC2=C1C(c1cccc([N+](=O)[O-])c1)Nc1ccc(C(=O)c3ccccc3)cc1N2 (centres undefined),-8.5,56.4*
COCCN1CCc2nc(SCc3ccc(Cl)cc3)[nH]c(=O)c2C1,-3.3,-4.8
CCc1ccccc1NC(=O)C1CC(=O)N(CCc2c[nH]c3ccc(Cl)cc23)C1 (centres undefined),-2.9,87.7*
Cn1cccc1C1CC(c2ccccc2Cl)=NN1C(=O)CN1CCCCC1 (centres undefined),-5.0,93.9*
COc1ccc(C)cc1NC(=O)CCC1CCCN(c2cc(NC3CC3)ncn2)C1 (centres undefined),-7.8,10.5
Cc1ccc(-c2nc(C(=O)NCCc3ccc(Cl)cc3)cs2)n1C,-3.0,23.8
Cn1nc(C(=O)NCc2ccc(Cl)cc2)c2c1CCN(C(=O)c1ccccc1F)C2,14.2,43.4
COc1cc(NC(=O)CN2C(=O)C(c3ccc(Cl)cc3)=NC2(C)C)cc(OC)c1,-7.0,0.3
CSc1ccccc1NC(=O)c1cccc(Br)c1,10.5,-22.0
COc1ccc(CCCC(=O)O)cc1C,62.7*,2.0
COCCCNC(=O)C1CCN(c2cnn(Cc3ccccc3)c(=O)c2)CC1,-0.7,-2.4
